# PfHsp90 set2: growth inhibition of yeast expressing Plasmodium Hsp90. S. cerevisiae expressing PfHsp90, BacTiter-Glo ATP, 48 h; yeast lacking PDR1 and PDR3 efflux regulators. inhibition, % at 9.4 µM. 310,000 compounds, 0.32% hits;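 active = every replicate shows inhibition above about 80%, whatever the replicate mean, limit read from the data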;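 also: 0% = DMSO neutral controls and 100% = 20 µM radicicol positive controls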
# tim23-1 inh: growth inhibitors of tim23-1 mutant yeast. S. cerevisiae tim23-1 growth, BacTiter-Glo luminescence, 24 h. inhibition, % at 20 µM. 330,000 compounds, 1.3% hits. AID 463212;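 active = growth inhibition of the mutant yeast at or above 50%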;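 also: temperature-sensitive mutant grown at 25 °C; plate controls were DMSO-treated mutant yeast for no effect and medium wells lacking yeast for full effect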
# Mot1-301 SUMO: SUMOylation pathway inhibition by Mot1-301 growth rescue; S. cerevisiae Mot1-301 growth rescue, ATP luminescence, 38.5C; percent above DMSO median, 100 means doubled; growth rescue, % at 18.8 µM; 320,000 compounds, 1% hits;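 active = every valid replicate shows activation above 250% relative to neutral control wells; inactive = the rest, any valid replicate at or below 250%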;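 also: OY570 slx delta 5 strain wells were the positive control but not used for scaling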
# TIM10 inh: inhibits growth of TIM10 yeast strain; S. cerevisiae TIM10 strain growth, BacTiter-Glo luminescence, 24 h; 330,000 compounds, 1.4% hits; AID 463195; inhibition, % at 10 µM;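 active = inhibition of 40% or more at the single tested concentration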;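 also: wild-type TIM10 isogenic control strain grown at permissive 25 °C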
# tim10-1 inh: inhibits growth of tim10-1 mutant yeast | S. cerevisiae tim10-1 ts strain growth, BacTiter-Glo, 24 h | 330,000 compounds, 2.2% hits | inhibition, % at 20 µM;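 active = inhibition of at least 40%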;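 also: mutant grown at 25 °C; 0% = DMSO wells with yeast and 100% = wells holding no yeast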
# tim23-1 confirm: tim23-1 yeast growth inhibition, confirmed; shares compounds with tim23-1 inh; S. cerevisiae tim23-1 growth, BacTiter-Glo luminescence, 24 h; inhibition, % at 20 µM; 4,400 compounds, 83% hits; AID 463218;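 active = inhibition above about 39% in either of two replicate wells at 20 µM, limit read from the data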;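 also: temperature-sensitive tim23-1 mutant grown at 25 °C; 0% = DMSO wells with yeast and 100% = medium wells without yeast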
# Numbers without * were called inactive; · = no result given. Shown are actives, neighbours in structure and some others; about 4.4% of the full set was active somewhere.
SMILES,PfHsp90 set2,tim23-1 inh,Mot1-301 SUMO,TIM10 inh,tim10-1 inh,tim23-1 confirm
COc1ccc(CCNc2oc(-c3ccccc3OC)nc2C#N)cc1,6.1,58.0*,-2.2,34.2,21.0,62.5*
CC1(C)CC(=O)C=C(c2ccc(I)cc2)C1,12.7,51.3*,3.2,-12.3,13.1,40.7*
Cc1cc(N)n2nc(-c3ccccc3)c(-c3ccccc3)c2n1,-4.5,59.4*,-30.2,9.8,15.6,46.5*
CCN(C[C@H]1N[C@@](C)(C(=O)OC)[C@H]2C(=O)N(Cc3ccccc3)C(=O)[C@@H]12)S(=O)(=O)c1ccccc1,-0.1,-9.1,-6.0,6.4,-2.7,·
Oc1ccc(C2C[C@H]3CC[C@@H]2C3)cc1O (stereo partly specified),-60.5,52.2*,-8.9,26.2,16.8,24.9
COc1ccc(NC(=O)COC(=O)c2cc3c(s2)CCC3)cc1,2.1,13.4,21.5,0.7,3.8,·
CCCCOc1ccc(N=Nc2ccc(N)nc2N)cn1,16.0,80.1*,46.3,36.3,37.5,70.2*
COC(=O)c1ccsc1NC(=O)CSc1nnnn1Cc1ccccc1,-1.7,50.9*,-10.1,10.7,34.9,37.5
CC(=O)COc1cccc2ccc(/C=C/c3ccc(Br)s3)nc12,4.7,54.8*,-2.9,28.0,23.6,45.5*
COc1ccccc1NC(=S)NC(=O)Cc1ccccc1,·,-1.6,100.5,3.5,-15.3,·
CC(=O)Nc1ncc(Cc2cc(Cl)ccc2Cl)s1,-12.3,20.0,-11.7,34.7,22.6,·
Cc1cccc(/C=C/c2onc(C)c2S(=O)(=O)N2CCC(C(=O)NC(C)C)CC2)c1,3.0,5.6,-7.2,-3.3,7.2,·
CC1(C)SC2c3ccccc3C(=O)N2C1C(=O)O (stereo unspecified),-8.4,·,·,·,·,·
Cc1cccc(C)c1OCC(=O)Nc1cccc(NC(=O)c2ccco2)c1,3.9,56.2*,1.3,31.2,26.8,48.7*
COc1cccc(-c2sc3ccccc3c2-c2ccc(OCCN3CCCC3)cc2)c1,21.6,16.8,58.9,-25.9,3.7,·
CC(C)CCNC(=O)CN(Cc1ccc(F)cc1)C(=O)CCC(=O)Nc1ccccn1,0.3,13.5,-13.0,-7.8,16.4,·
Cc1ccc(-c2csc3nc[nH]c(=O)c23)c(C)c1,5.8,2.1,1.5,-14.9,-1.9,·
CC(C)(C)c1ccc(Cn2c(=O)cnc3ccccc32)cc1,-4.3,31.3,19.2,12.7,38.6,·
O=C(N/N=C/c1ccc2cccnc2c1)c1ccco1,-12.9,59.3*,-10.8,26.8,18.6,63.8*
Nc1ncnc2c1ncn2[C@@H]1O[C@H](CO)C[C@H]1O,8.9,60.5*,-3.1,-6.0,25.7,65.3*
FC(F)(F)c1cc(CCN2CCNC[C@@H]2CC2CCCCC2)cc(C(F)(F)F)c1,10.3,64.8*,29.9,11.4,-9.6,48.0*
O=C(CCCC(=O)Nc1ccccc1Br)N/N=C/c1c(F)cccc1Cl,2.2,2.5,17.3,-19.5,-16.7,·
CCN(CC)S(=O)(=O)c1ccc(N/N=C/c2cc(OC)c(OC)cc2OC)nc1,-18.4,-40.2,-6.0,-29.1,-16.1,·
CCOCCn1ccc2c(OCC(=O)Nc3ccc(OC)c(OC)c3)cccc2c1=O,·,54.3*,-2.9,4.5,12.2,5.4
Nc1ccc(-c2ncc(-c3ccccc3)o2)cc1,5.5,51.0*,46.2,15.4,25.1,39.2
SMILES,PfHsp90 set2,tim23-1 inh,Mot1-301 SUMO,TIM10 inh,tim10-1 inh,tim23-1 confirm
O=C(Nc1ccc(Cl)cc1)C1CCCN(C2=NS(=O)(=O)c3ccccc32)C1 (stereo unspecified),·,-2.7,-16.8,4.5,-11.3,·
Cc1cc(/C=C2\SC(=S)NC2=O)c(C)n1-c1ccccc1,·,28.6,100.4,6.4,24.0,·
Cc1cccc(N2CCc3c2nc2ccc(Br)cc2c3N)c1,3.2,75.7*,48.1,27.7,31.8,62.5*
Cc1cc(NC(=O)COc2ccccc2C)ccc1NC(=O)c1cccs1,21.0,54.4*,-5.1,19.5,21.7,63.0*
COc1ccc(N2C(=O)c3ccccc3C(C)(C)C2=O)cc1,-7.4,45.4,7.6,26.7,23.2,·
COc1ccc(S(=O)(=O)NCC2CCC(C(=O)NCc3ccc(F)cc3)CC2)cc1 (stereo unspecified),-8.4,-13.3,-4.8,-6.6,-22.2,·
CCc1cc2cccc(C)c2nc1SCC(=O)N1CCN(C(=O)c2ccco2)CC1,-14.5,56.9*,-1.1,5.5,29.6,37.8*
Cc1ccn2c(C(=O)N/N=C\c3cccs3)c(C)nc2c1,9.9,7.6,-22.2,-6.9,16.4,·
COC(=O)[C@@H](Cc1ccccc1)NC(=O)Cn1cc(C)c(=O)[nH]c1=O,11.9,·,·,·,·,·
COc1ccc(NS(=O)(=O)c2ccc(NC(=O)C3CCCO3)cc2)cc1 (stereo unspecified),0.6,7.6,-5.3,5.5,8.2,·
CCC[C@H]1COCCS(=O)(=O)N1Cc1ccc(Br)cc1,·,37.4,7.6,17.6,27.4,·
Cc1cc(CNC(=O)C2CCC(=O)N(Cc3cccc(C(F)(F)F)c3)C2)no1 (stereo unspecified),-14.6,0.0,-18.8,-2.7,-12.4,·
Clc1cc2cccnc2c2ncccc12,3.4,64.7*,15.2,13.9,9.4,38.9
COCc1ccc(CN2CCC(n3nccc3NC(=O)CCCc3ccccc3)CC2)o1,14.7,-1.5,13.4,18.6,-8.1,·
CC(=O)Nc1ncnc2c1c(-c1ccc(Cl)cc1)nn2C(C)(C)C,-20.3,51.9*,118.3,16.5,-1.6,47.8*
CC(C)CCN1C(=O)c2cccc3c(N)ccc(c23)C1=O,-6.0,64.9*,47.1,14.0,39.3,46.8*
Cc1ccc(C(=O)CSc2nnnn2Cc2ccccc2)cc1C,23.4,50.5*,-5.8,16.2,22.0,49.0*
CC1(C)CC(n2c(NCCO)nc3c(c2=O)C2(CCCC2)Cc2ccccc2-3)CCO1 (stereo unspecified),-8.9,51.7*,-3.2,36.0,20.8,48.7*
CCn1c(=O)c2c(nc3n2CCCN3Cc2ccccc2)n(C)c1=O,11.3,13.9,-0.3,-11.9,28.1,·
O=C(O)/C=C/c1cn(-c2ccccc2)nc1-c1ccc2c(c1)OCCO2,16.1,24.7,·,-3.0,8.4,·
O=C1C=C(c2ccc3[nH]ccc3c2)CCC1,-12.4,26.6,-16.1,1.6,23.6,·
O=[N+]([O-])c1cccc(-c2cn3nc(-c4ccccc4)c(-c4ccccc4)nc3n2)c1,-5.3,-6.0,7.2,15.2,10.2,·
COc1ccc(N(CC(=O)NCCSCc2ccccc2C)S(=O)(=O)c2ccccc2)cc1,14.7,23.9,19.3,8.6,22.5,·
O=C(NCCCCc1ccccc1)C1CCCC1,7.5,0.1,-6.5,4.0,-2.0,·

# Source: PubChem (several laboratories)
